FMDV inh: antivirals against foot and mouth disease virus. FMDV antiviral cell-based qHTS. Potency, µM (series often up to 57.9 µM), without a hit: at the top dose activity change, negative = inhibition, actives largely listed as inhibitors. 410,000 tested, 1.2% active. AID 1159524; calls by dose curve; tested in HEK293T cells; note: read-out not given here; nearly all actives have a fitted effect of over 45% in size
MARV entry inh: inhibitors of Marburg virus binding or cell entry; Potency, µM (doses to about 37.8 µM), without a hit: at the top dose activity change, negative = inhibition, most hits filed as inhibitors; 300,000 tested, 1.8% active; Marburg virus pseudotyped entry inhibition, cell reporter; calls by dose curve; tested in HEK293 cells
LASV entry inh: Lassa virus entry inhibition; 300,000 tested, 1.2% active; Potency, µM (series often up to 37.9 µM), inactives show at the top dose activity change, negative = inhibition, actives largely listed as inhibitors; AID 540256; Lassa virus pseudotype entry inhibition, cell reporter; calls by dose curve; tested in HEK293 cells; note: nearly all actives have a fitted effect of over 50% in size
VACV Venus inh: inhibitors of vaccinia virus (Venus reporter); Vaccinia virus Venus reporter expression, fluorescence; Potency, µM (top dose mostly 36.5 µM), without a hit: top-dose activity change, negative = inhibition, hits mostly inhibitors; 330,000 tested, 0.46% active; calls by dose curve; tested in A549 cells; note: nearly all actives have a fitted effect of over 30% in size
HCV inhibitor: inhibitors of hepatitis C virus infection; Potency, µM (titrated, usually from 41.8 µM), for inactives: at the top dose activity change, negative = inhibition, hits mostly inhibitors; Huh7.5.1 HCVcc-Cre infection, luciferase reporter, 44 h; 340,000 tested, 3.4% active; active = well fitted inhibition curve with a large enough effect; inconclusive = small, poorly fitted or top-dose-only effect, or another doubt; inactive = no such curve, though single readings can be large or run the other way
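Compounds are dispensed onto cells plated 4 h earlier at 1,000 per well, with HCVcc-Cre virus (about 0.5 moi) added next. Following 44 h of culture, luminescent signal is measured for 15 sec after 15 min with substrate at room temperature.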
VACV mCherry inh: inhibitors of vaccinia virus infection (mCherry reporter signal). Vaccinia virus mCherry reporter infection, fluorescence. Potency, µM (doses to about 36.5 µM), for the others: at the top dose activity change, negative = inhibition, usual class: inhibitors. 310,000 tested, 0.63% active; calls by dose curve; tested in A549 cells; note: nearly all actives have a fitted effect of over 35% in size
An asterisk follows results filed as active; i = inactive; ? = inconclusive; nt = no result shown; [ ] = remark or other dose. Hits are enriched below; roughly 5.3% of the tested compounds scored in any of these assays. % is set by controls: 0 for no effect and ±100 for the full control effect; potency is the fitted concentration of half-maximal effect.

SMILES	FMDV inh	MARV entry inh	LASV entry inh	VACV Venus inh	HCV inhibitor	VACV mCherry inh
CCCCOc1ccc(CC(=O)N(C)O)cc1	nt	nt	nt	-7.4%	nt	-21.4%
Cc1nn(C)cc1[C@@H]1C[C@H]2CN(Cc3cccc(Cl)c3)C(=O)[C@]23CCCN13	9.3%	-24.1%[46.1 µM]	14.1%[46.1 µM]	-25.9%	2.6%	?
COc1cccc(/C=N/Nc2nc3ccccc3n3cnnc23)c1	-15.9%	?	0.5%	1.2%	-17.6%	-5.5%
CCC(C)NS(=O)(=O)c1ccc(NC(=O)C(Sc2ccccc2)c2ccccc2)cc1 (centres undefined)	-13.5%	?	12.6µM*	?	?	?
CCn1c(C)cc(/C=C2\NC(=O)N(Cc3ccc(Cl)cc3)C2=O)c1C	-6.1%	?	-2.3%	nt	12.6µM*	nt
COc1cccc(C2=CC(=O)CC(C)(C)C2)c1OC	1.4%	nt	nt	-22.5%	12.0%	i
Cc1cc(NC(=O)c2cc(-c3ccc(F)cc3)on2)nn1Cc1ccc(Cl)cc1	?	17.0%[46.1 µM]	22.9%[46.1 µM]	-21.8%[7.34 µM]	nt	-12.8%[7.34 µM]
Cc1ccc(C2CC(c3ccc(F)cc3)Nc3nc(N)nn32)cc1 (centres undefined)	-13.9%	10.1%	4.6%	-14.7%	3.8%	-10.8%
COc1ccc(OCCOc2ccc(N(C)S(=O)(=O)c3ccccc3)cc2)cc1	?	nt	nt	nt	11.2µM*	nt
Cc1ccc(/C=C2\Oc3cc(OC(=O)N4CCOCC4)ccc3C2=O)cc1	14.1%	3.4%	6.2%	-4.5%	25.1%	-12.7%
COc1ccc(CN(C)CC(=O)Nc2ccc(SC(F)F)cc2)cc1OC	17.8µM*	?	?	-16.6%	?	-19.5%
Cc1nc2c(-c3ccccc3)c(C)[nH]n2c(=O)c1Cc1ccccc1	-23.9%	?	-25.7%	-23.0%	10µM*	?
CCCCN(C)CCCNC(=O)C1CCN(S(=O)(=O)CCC)CC1	0.0%	nt	21.1%[46.1 µM]	3.0%	nt	-16.5%
Nc1nc(N)c2nc(CNc3ccc(C(=O)N[C@H](CCC(=O)O)C(=O)O)cc3)cnc2n1	nt	17.9%	nt	nt	nt	nt
O=C(c1cccnc1)C1CCCN(Cc2ccc3c(c2)CN(C(=O)c2cccc(Cl)c2)CCO3)C1 (centres undefined)	-27.4%	nt	nt	-16.1%	nt	-13.6%
CC[n+]1c(/C=C2/C=C(C)CC(C)C2)sc2ccccc21 (centres undefined)	?	?	?	nt	3.55µM*	nt
O=C(NCCCN1CCOCC1)C(=O)N/N=C/c1c2ccccc2cc2ccccc12	-15.8%	?	?	?	11.2µM*	?
CCn1c(NCc2cc(Br)ccc2NS(=O)(=O)c2ccc(C)cc2)nc2ccccc21	3.5%	?	?	-23.9%	10µM*	nt
CC1CCN(C(=O)C2CCN(C(=O)c3cc4sccc4n3Cc3ccc(F)cc3)CC2)CC1	?	?	?	?	-27.7%	?
CC(=O)N1CCN(c2ccc(NC(=O)c3ccc4c(c3)OCCO4)cc2Cl)CC1	?	?	?	-11.7%	-4.6%	i
COc1ccc(/C=N/Nc2cc(C)nc(-n3nc(C)cc3C)n2)c(OC)c1	28.2µM*	?	20.6µM*	?	?	6.31µM*
Cc1ccc(NC2(c3ccccc3)C(=O)c3ccccc3C2=O)cc1F	-23.7%	11.0%[46.1 µM]	0.0%[46.1 µM]	-12.7%	nt	-13.4%
Cc1ccc(C)c(S(=O)(=O)N2CCN(Cc3ccc(O)c4ncccc34)CC2)c1	-5.2%	7.3µM*	9.2µM*	?	?	?
CCOc1ccc(CCNC(=O)c2ccc(C)c(NC3=NC4CS(=O)(=O)CC4S3)c2)cc1 (centres undefined)	-7.8%	6.3%[46.1 µM]	?	4.3%	5.6%	-16.3%
CCn1c(-c2ccccc2F)nc2cc(C(=O)NCC3CCOCC3)cc(NC(C)=O)c21	-7.2%	nt	nt	-2.4%	nt	-11.7%
SMILES	FMDV inh	MARV entry inh	LASV entry inh	VACV Venus inh	HCV inhibitor	VACV mCherry inh
CCN(CC)CCn1c(=N)n(CC(O)COc2ccccc2C)c2ccccc21 (centres undefined)	0.0%	3.16µM*	?	?	nt	?
CCOc1ccc(CCNC(=O)c2cc(-c3ccccc3)c(N3CCOCC3)s2)cc1	-4.4%	nt	nt	-15.5%	?	i
CCOC(=O)[C@]12C[C@@H]3CCN(C(=O)N(C(C)=O)[C@@H]1c1ccccc1)[C@@H]32	nt	-9.4%[14.2 µM]	nt	nt	nt	nt
CCN(CC)CCN(C(=O)CCS(=O)(=O)c1ccccc1)c1nc2c(C)cc(C)cc2s1	-4.0%	?	?	?	?	14.1µM*
CN(Cc1ccc2c(c1)OCO2)C(=O)c1cc(-c2ccccc2)c(N2CCOCC2)s1	-15.1%	nt	nt	nt	10µM*	nt
C/C(=N\NC(N)=S)c1cc(-c2ccccc2)c(-c2ccccc2)s1	-17.3%	?	?	-5.8%	6.31µM*	-13.5%
CCN(CC)CCN(C(=O)CCS(=O)(=O)c1ccccc1)c1nc2cc(C)cc(C)c2s1	?	?	?	-19.8%	10.5%	-1.7%
COc1ccc(C(=O)c2oc3ccccc3c2NC(C)=O)cc1	-23.0%	?	26.3%	-25.9%	6.31µM*	-12.9%
CCN(C(C)=O)c1cnc(C=NNC(N)=S)c2ccccc12	2.3%	?	8.91µM*	?	6.31µM*	?
O=C1c2cccc3c(N4CCCCC4)ccc(c23)C(=O)N1CCO	5.7%	?	?	9.7%	?	-2.4%
C=C(C)C(=O)C=CCCCC=CC(=O)OCC	nt	7.0%[14.2 µM]	nt	nt	nt	nt
COc1cccc(-c2cc(C(=O)Nc3c(C)nn(Cc4ccccc4Cl)c3C)no2)c1	?	?	?	-22.2%	nt	-28.3%
CCCC(=O)N1CC(=O)Nc2ccc(C)cc2C1c1ccc(F)cc1 (centres undefined)	-20.5%	nt	nt	-10.4%	3.6%	-33.4%
O=C(Cn1cnc2ccccc21)Nc1ccc(SC(F)F)cc1	?	3.16µM*	-16.3%[46.1 µM]	-22.7%	8.91µM*	-7.1%
CC1CCC(C(C)C)C(OC(=O)Cn2c(-c3ccc(F)cc3)[n+](C)c3ccccc32)C1 (centres undefined)	?	?	?	?	10µM*	?
O=C(NC(=S)Nc1ccc(N2CCOCC2)cc1)c1cccc(Cl)c1	-12.3%	?	-6.3%	-24.1%	25.1µM*	-3.7%
C#CCOCCOCCOCCNc1nc(N2CCN(C(=O)CCCCCCCCCCNC(=O)[C@H](CCCCN)n3cc(CCO)nn3)CC2)nc(N2CCN(C(=O)CCCCCCCCCCNC(=O)[C@H](CCCN=C(N)N)n3cc(C[C@@H](C)CC)nn3)CC2)n1	?	nt	nt	10µM*	?	?
Cc1cc2nc(C3CCCN(C(=S)Nc4ccccc4C)C3)[nH]c2cc1C (centres undefined)	nt	-21.1%	?	-25.9%	10µM*	-7.0%
CCOC(=O)c1c(-c2ccccc2)oc2ccc(OCC(=O)NNC(=O)CCC(=O)O)cc12	-1.1%	nt	nt	nt	5.3%	nt
COc1ccc(-n2ccn(CC(=O)Nc3ccc(C)cc3C)c(=O)c2=O)cc1	1.6%	nt	0.1%[46.1 µM]	-11.1%	nt	-11.0%
Cc1ccnc(Nc2nc(-c3ccccc3)cs2)c1	-12.9%	nt	nt	nt	?	nt
